The values below come from PMC7862700, “An all-to-all approach to the identification of sequence-specific readers for epigenetic DNA modifications on cytosine”.

Common to all, as to experiment: DAPPL (digital affinity profiling via proximity ligation, sequencing); 10 mM Tris-HCl pH 7.5, 50 mM NaCl, 1 mM DTT, 4% glycerol, room temperature, 30 min; GST-TFs on glutathione beads, 16-mer random dsDNA library, 0.1% formaldehyde crosslink after washing; high values mean tight binding
One test addresses T1, FLI1 (Homo sapiens, UniProt Q01543 1-452).
T1 sequence: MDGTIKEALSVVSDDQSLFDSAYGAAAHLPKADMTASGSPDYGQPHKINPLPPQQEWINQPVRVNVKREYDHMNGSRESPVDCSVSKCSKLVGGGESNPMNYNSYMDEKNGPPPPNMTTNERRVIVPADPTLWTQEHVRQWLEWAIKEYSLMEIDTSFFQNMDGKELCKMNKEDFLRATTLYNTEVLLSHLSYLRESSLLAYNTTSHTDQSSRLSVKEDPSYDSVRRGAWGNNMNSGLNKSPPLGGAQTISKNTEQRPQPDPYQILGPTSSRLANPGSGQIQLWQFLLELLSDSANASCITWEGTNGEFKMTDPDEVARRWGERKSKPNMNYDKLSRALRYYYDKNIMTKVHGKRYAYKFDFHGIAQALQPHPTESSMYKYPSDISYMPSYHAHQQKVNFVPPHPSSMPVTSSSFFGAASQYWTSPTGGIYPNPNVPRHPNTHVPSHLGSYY
To be noted: protein: recombinant; tags: N-terminal GST; dsDNA, one strand shown. In a few lines: (§1)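 Beads coated with glutathione captured GST-fused human transcription factors that had been expressed in yeast, and the factors were then given DNA barcodes and pooled with a tag-only sample. The pools were incubated with 200 nmole of a random double-stranded 16-mer DNA library in Tris/NaCl/DTT/glycerol buffer for 30 min at room temperature, washed, crosslinked with 0.1% formaldehyde and proximity-ligated with BsaI/T4 ligase at 37 °C for 1 h. PCR amplification and Illumina NextSeq500 sequencing came last. Binding signal is each hexamer's read frequency for a factor divided by its frequency for the tag-only sample.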

A further test concerns the target T2, ELK1 (Homo sapiens, UniProt P19419 1-428).
T2 sequence: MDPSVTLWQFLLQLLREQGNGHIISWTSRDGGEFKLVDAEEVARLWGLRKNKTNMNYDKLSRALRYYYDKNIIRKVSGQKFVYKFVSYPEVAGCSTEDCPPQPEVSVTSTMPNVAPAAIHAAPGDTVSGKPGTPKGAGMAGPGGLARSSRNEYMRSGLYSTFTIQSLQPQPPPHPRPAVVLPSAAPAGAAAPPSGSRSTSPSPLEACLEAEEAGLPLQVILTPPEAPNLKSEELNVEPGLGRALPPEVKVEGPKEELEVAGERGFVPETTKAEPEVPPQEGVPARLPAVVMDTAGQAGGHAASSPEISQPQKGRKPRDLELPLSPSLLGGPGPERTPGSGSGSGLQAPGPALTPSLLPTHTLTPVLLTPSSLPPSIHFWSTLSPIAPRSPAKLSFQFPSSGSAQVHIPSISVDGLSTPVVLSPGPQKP
As to conditions: protein: recombinant; tags: N-terminal GST; dsDNA, one strand shown. In a few lines:
as §1

Another test deals with T3, GABPA (Homo sapiens, UniProt Q06546 1-454).
T3 sequence: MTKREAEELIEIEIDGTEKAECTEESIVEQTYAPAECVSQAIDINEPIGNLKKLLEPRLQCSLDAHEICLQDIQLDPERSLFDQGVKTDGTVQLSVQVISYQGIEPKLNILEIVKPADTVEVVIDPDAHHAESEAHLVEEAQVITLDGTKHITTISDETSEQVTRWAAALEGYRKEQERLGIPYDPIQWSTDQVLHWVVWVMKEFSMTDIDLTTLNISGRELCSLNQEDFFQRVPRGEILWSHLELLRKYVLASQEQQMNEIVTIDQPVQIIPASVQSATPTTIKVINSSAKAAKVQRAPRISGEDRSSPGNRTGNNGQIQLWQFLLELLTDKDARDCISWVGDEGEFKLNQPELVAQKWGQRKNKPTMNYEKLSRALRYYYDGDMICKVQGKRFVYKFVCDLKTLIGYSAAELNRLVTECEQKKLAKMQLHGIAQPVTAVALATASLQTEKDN
To be noted: protein: recombinant; tags: N-terminal GST; dsDNA, one strand shown. In a few lines: as §1

The next test deals with T4, ERG (Homo sapiens, UniProt P11308 1-479).
T4 sequence: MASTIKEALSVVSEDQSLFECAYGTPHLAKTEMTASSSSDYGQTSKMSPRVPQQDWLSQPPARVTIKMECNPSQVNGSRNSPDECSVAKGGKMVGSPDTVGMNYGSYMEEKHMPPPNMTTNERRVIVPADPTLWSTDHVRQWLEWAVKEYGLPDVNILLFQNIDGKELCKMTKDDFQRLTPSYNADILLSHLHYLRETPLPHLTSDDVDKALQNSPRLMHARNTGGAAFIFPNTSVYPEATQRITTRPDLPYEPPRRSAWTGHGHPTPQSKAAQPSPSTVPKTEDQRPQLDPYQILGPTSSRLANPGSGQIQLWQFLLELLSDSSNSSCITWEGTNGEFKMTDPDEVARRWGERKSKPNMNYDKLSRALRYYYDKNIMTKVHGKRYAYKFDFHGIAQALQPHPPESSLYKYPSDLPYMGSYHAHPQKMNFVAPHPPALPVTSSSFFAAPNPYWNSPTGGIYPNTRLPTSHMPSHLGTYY
To be noted: protein: recombinant; tags: N-terminal GST; dsDNA, one strand shown. An outline of the steps:
as §1

In another test the target is ELF1 (Homo sapiens, UniProt P32519 1-619). As to conditions: protein: recombinant; tags: N-terminal GST; dsDNA, one strand shown. In a few lines: as §1
Chain of ELF1 (P32519 whole entry): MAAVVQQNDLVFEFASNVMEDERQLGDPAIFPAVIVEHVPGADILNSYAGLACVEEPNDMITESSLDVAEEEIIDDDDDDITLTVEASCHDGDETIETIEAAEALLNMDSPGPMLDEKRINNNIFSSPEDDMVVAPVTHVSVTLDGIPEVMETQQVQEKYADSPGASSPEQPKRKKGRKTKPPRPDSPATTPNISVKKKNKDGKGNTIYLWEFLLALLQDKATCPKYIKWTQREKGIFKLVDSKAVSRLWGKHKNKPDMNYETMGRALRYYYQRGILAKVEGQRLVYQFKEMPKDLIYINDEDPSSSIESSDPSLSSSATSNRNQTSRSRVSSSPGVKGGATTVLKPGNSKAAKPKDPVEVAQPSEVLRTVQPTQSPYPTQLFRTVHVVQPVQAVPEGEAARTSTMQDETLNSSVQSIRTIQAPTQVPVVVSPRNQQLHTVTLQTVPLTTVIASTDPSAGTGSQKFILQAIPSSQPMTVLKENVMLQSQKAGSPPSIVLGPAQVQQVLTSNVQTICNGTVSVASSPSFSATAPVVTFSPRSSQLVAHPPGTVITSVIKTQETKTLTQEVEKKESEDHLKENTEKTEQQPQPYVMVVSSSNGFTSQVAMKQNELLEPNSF
For a further test, the target named is T5, EHF (Homo sapiens, UniProt Q9NZC4 1-300).
T5 sequence: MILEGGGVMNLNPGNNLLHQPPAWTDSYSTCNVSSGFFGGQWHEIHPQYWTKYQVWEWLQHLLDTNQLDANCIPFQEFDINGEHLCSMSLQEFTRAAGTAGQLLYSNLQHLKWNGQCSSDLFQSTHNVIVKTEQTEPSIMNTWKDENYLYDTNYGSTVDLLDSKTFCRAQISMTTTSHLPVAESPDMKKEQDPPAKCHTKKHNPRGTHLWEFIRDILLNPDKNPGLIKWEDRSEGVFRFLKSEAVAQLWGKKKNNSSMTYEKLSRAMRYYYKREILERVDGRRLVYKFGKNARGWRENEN
To be noted: protein: recombinant; tags: N-terminal GST; dsDNA, one strand shown. In a few lines: as §1

Another test has as its target SPI1 (Homo sapiens, UniProt P17947 1-270). As to conditions: protein: recombinant; tags: N-terminal GST; dsDNA, one strand shown. In a few lines: as §1
Another test addresses SPIB (Homo sapiens, UniProt Q01892 1-262). As to conditions: protein: recombinant; tags: N-terminal GST; dsDNA, one strand shown. In a few lines:
as §1

Another test has as its target T6, ELK3 (Homo sapiens, UniProt P41970 1-407).
T6 sequence: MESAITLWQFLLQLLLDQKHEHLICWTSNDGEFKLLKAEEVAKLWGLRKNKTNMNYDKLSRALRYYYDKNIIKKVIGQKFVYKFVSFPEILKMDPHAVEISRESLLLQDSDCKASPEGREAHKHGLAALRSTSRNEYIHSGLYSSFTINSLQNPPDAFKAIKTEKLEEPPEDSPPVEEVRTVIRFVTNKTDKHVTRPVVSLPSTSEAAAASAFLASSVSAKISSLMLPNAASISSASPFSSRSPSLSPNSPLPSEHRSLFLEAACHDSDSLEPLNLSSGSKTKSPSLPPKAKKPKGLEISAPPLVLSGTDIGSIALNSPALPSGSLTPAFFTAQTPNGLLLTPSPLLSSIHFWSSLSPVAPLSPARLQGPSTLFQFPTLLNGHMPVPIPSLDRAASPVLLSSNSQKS
To be noted: protein: recombinant; tags: N-terminal GST; dsDNA, one strand shown. An outline of the steps: as §1

The target of a further test is ETV5 (Homo sapiens, UniProt P41161 1-510). To be noted: protein: recombinant; tags: N-terminal GST; dsDNA, one strand shown. An outline of the steps:
as §1

The target in another test is HSF1 (Homo sapiens, UniProt Q00613 1-529). As to conditions: protein: recombinant; tags: N-terminal GST; chain copies: 3; dsDNA, one strand shown. An outline of the steps: as §1
Chain of HSF1 (Q00613 whole entry): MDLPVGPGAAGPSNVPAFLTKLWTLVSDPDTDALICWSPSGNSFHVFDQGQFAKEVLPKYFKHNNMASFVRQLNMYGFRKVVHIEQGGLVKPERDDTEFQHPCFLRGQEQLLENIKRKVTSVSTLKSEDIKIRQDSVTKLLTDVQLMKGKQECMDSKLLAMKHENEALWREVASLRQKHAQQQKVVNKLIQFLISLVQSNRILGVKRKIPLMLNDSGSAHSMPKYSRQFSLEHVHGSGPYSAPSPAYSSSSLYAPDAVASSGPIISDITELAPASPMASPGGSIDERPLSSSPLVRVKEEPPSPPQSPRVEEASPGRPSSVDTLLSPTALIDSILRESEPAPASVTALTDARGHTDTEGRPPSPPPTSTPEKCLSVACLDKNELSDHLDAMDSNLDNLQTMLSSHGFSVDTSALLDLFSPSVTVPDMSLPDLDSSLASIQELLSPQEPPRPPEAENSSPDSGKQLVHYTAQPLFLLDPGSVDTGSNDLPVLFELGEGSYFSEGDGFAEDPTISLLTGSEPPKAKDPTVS
The target in another test is T7, SPIC (Homo sapiens, UniProt Q8N5J4 1-248).
T7 sequence: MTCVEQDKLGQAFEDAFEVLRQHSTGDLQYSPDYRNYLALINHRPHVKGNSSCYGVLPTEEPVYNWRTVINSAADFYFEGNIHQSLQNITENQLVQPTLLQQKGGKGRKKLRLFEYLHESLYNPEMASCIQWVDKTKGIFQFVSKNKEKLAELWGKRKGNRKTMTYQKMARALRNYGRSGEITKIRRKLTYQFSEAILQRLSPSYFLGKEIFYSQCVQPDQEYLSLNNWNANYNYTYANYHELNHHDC
As to conditions: protein: recombinant; tags: N-terminal GST; dsDNA, one strand shown. An outline of the steps: as §1

The next test deals with ELF4 (Homo sapiens, UniProt Q99607 1-663). To be noted: protein: recombinant; tags: N-terminal GST; dsDNA, one strand shown. In a few lines:
as §1

Another test has as its target T8, ELK4 (Homo sapiens, UniProt P28324-2 1-405).
T8 sequence: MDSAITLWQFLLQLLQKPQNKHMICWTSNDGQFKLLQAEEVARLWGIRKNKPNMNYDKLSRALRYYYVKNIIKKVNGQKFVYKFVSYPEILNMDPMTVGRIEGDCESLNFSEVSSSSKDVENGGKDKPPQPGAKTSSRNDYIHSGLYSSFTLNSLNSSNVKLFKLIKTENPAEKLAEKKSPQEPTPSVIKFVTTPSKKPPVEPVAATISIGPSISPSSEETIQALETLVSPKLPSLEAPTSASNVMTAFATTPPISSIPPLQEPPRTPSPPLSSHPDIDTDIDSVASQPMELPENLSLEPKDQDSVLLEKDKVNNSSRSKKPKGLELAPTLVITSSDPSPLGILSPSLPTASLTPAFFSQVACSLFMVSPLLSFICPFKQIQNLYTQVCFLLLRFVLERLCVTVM
As to conditions: protein: recombinant; tags: N-terminal GST; dsDNA, one strand shown. An outline of the steps:
as §1

The next test deals with CRX (Homo sapiens, UniProt O43186 1-299). As to conditions: protein: recombinant; tags: N-terminal GST; dsDNA, one strand shown. In a few lines: as §1
Chain of CRX (O43186 whole entry): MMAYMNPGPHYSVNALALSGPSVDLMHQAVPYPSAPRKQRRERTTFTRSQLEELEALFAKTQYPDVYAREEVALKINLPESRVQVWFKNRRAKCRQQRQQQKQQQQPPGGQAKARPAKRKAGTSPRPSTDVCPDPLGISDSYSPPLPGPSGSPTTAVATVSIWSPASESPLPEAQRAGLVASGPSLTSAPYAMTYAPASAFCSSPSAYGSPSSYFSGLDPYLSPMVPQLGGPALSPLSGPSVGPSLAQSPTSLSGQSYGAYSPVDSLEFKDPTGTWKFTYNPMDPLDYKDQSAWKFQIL
For the next test, the target named is ETV1 (Homo sapiens, UniProt P50549 1-477). As to conditions: protein: recombinant; tags: N-terminal GST; dsDNA, one strand shown. In a few lines: as §1
Chain of ETV1 (P50549 whole entry): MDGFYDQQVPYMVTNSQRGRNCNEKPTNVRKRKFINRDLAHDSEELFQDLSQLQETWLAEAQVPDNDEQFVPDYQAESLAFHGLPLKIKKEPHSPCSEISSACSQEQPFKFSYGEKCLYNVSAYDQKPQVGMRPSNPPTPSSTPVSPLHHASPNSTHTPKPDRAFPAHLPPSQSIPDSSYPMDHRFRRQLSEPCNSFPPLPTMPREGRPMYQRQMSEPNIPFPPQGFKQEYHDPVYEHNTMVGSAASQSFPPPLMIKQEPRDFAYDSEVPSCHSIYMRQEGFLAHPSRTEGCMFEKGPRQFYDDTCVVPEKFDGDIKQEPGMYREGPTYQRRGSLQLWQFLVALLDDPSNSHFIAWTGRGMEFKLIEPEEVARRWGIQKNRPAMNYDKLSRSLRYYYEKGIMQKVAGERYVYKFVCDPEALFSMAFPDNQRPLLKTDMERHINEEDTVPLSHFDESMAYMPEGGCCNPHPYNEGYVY

Chain of SPIB (Q01892 whole entry): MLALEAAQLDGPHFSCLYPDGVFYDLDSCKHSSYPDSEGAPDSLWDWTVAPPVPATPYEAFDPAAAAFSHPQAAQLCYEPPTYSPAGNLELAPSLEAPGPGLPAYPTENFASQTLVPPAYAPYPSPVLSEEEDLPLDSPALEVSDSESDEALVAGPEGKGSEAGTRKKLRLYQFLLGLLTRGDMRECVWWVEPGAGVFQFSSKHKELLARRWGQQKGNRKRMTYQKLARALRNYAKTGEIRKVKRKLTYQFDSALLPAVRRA
Chain of ETV5 (P41161 whole entry): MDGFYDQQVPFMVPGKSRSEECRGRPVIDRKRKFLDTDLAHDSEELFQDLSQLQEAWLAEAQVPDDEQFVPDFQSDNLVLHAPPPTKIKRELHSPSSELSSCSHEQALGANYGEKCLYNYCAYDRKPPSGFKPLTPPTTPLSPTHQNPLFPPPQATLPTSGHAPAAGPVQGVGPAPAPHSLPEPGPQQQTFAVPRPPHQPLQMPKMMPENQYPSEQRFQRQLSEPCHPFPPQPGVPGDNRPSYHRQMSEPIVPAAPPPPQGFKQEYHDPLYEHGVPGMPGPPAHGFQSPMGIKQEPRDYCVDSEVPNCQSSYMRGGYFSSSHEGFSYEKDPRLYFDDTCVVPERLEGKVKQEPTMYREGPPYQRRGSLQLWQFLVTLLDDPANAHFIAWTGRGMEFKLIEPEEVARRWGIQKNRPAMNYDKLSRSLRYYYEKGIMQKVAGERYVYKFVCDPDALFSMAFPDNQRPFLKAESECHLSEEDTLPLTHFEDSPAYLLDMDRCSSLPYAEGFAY
Chain of ELF4 (Q99607 whole entry): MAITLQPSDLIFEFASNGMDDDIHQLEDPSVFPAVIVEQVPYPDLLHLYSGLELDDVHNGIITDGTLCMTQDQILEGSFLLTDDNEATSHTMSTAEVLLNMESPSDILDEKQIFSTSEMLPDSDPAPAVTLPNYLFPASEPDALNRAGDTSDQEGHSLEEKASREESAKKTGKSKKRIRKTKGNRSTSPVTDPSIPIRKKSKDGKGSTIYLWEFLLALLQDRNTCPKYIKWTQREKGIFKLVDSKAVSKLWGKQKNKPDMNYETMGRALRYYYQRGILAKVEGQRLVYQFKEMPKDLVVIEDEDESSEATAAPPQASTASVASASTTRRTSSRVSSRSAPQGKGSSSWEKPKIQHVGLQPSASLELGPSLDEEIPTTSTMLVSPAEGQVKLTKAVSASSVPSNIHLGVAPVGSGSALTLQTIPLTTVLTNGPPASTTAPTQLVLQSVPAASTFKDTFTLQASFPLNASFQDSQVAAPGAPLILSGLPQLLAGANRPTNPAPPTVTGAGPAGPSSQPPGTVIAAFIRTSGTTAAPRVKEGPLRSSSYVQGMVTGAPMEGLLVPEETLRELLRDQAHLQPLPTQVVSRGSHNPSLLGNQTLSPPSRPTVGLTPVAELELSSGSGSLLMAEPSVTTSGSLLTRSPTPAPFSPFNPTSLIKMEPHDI

As for GATAAT, the binding signal was 1.04 fold enrichment (6-mer frequency, TF over GST control) with FLI1; 1.05 fold enrichment (6-mer frequency, TF over GST control) in the test with ELK1; 1.13 fold enrichment (6-mer frequency, TF over GST control) in the test with GABPA; 1.03 fold enrichment (6-mer frequency, TF over GST control) in the test with ERG; 1.02 fold enrichment (6-mer frequency, TF over GST control) with ELF1; 1.09 fold enrichment (6-mer frequency, TF over GST control) with EHF. Besides, the binding signal is 1.09 fold enrichment (6-mer frequency, TF over GST control) with SPI1; 1.12 fold enrichment (6-mer frequency, TF over GST control) with SPIB; 1.12 fold enrichment (6-mer frequency, TF over GST control) with ELK3; 1.05 fold enrichment (6-mer frequency, TF over GST control) in the test with ETV5; 1.98 fold enrichment (6-mer frequency, TF over GST control) with HSF1; 1.27 fold enrichment (6-mer frequency, TF over GST control) with SPIC. Moreover, the binding signal with ELF4 is 1.1 fold enrichment (6-mer frequency, TF over GST control); with ELK4, 1.09 fold enrichment (6-mer frequency, TF over GST control); with CRX, 2.88 fold enrichment (6-mer frequency, TF over GST control); with ETV1 it was 1.14 fold enrichment (6-mer frequency, TF over GST control).
